Test results reported in the supplement of paper PMC3545927.
The other results are listed elsewhere or left out. The true hit rate is not given.

Target: furin, P09958
Assay: furin cleavage Z-score vs untreated control; higher = more cleavage, active = 3.5 or more, inactive = 1 or less, 8 variable residues between constant flanks
Procedure, shortened: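 Purified furin digested bead-held 8-mer peptide–cDNA fusions at 1:10 enzyme:substrate in 0.01 ml of 50 mM HEPES pH 7.5 with CaCl2 and NaCl for 7.5, 15 or 30 min. The cleavage Z-score compares sequencing counts of released DNA with furin-free reactions on a log scale, with lowess adjustment and median absolute deviation scaling.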

Sequence of furin, P09958 (P09958 whole entry): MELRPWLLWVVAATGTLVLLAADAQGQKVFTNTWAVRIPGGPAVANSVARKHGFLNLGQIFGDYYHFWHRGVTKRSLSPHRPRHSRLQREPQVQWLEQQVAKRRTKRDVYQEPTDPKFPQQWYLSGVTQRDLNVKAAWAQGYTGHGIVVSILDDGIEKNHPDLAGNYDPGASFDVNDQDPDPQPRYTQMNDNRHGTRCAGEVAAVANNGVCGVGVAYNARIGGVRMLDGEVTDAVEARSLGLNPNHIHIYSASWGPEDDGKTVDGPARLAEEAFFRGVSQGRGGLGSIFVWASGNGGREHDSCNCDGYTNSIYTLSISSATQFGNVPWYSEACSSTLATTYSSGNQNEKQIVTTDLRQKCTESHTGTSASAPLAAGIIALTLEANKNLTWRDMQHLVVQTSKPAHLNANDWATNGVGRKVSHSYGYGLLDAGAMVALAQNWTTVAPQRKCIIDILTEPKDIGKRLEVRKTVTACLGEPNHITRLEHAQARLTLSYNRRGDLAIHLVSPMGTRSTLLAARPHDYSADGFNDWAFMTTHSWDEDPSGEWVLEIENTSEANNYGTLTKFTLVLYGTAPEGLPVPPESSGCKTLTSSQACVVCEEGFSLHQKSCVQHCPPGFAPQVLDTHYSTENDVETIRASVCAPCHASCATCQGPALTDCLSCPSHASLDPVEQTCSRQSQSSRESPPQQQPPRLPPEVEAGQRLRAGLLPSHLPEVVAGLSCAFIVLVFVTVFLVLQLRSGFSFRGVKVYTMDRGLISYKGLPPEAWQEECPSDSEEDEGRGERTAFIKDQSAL

## CAMEECSQKLAGNASASA [HC1754]
7.5 min
  furin cleavage Z-score: 1.17
15 min
  furin cleavage Z-score: 0.659 (inactive)
30 min
  furin cleavage Z-score: 1.26

## CARMRRPPGGAGNASASA [FS-2496]
7.5 min
  furin cleavage Z-score: -0.899 (inactive)
15 min
  furin cleavage Z-score: -0.697 (inactive)
30 min
  furin cleavage Z-score: -0.784 (inactive)

## CARMRRDGWPAGNASASA [FS-2723]
7.5 min
  furin cleavage Z-score: 2.95
15 min
  furin cleavage Z-score: 4.8 (active)
30 min
  furin cleavage Z-score: 5.65 (active)

## CARDGRDGTPAGNASASA [FS-2000]
7.5 min
  furin cleavage Z-score: 0.0974 (inactive)
15 min
  furin cleavage Z-score: -0.249 (inactive)
30 min
  furin cleavage Z-score: 0.34 (inactive)

## CATTMRSPVFAGNASASA [HC762]
7.5 min
  furin cleavage Z-score: -1.56 (inactive)
15 min
  furin cleavage Z-score: -0.725 (inactive)
30 min
  furin cleavage Z-score: -0.54 (inactive)

## CARMRRALVFAGNASASA [FS-3001]
7.5 min
  furin cleavage Z-score: 4.84 (active)
15 min
  furin cleavage Z-score: 4.35 (active)
30 min
  furin cleavage Z-score: 6.45 (active)

## CARMRRRPGPAGNASASA [FS-2725]
7.5 min
  furin cleavage Z-score: 0.305 (inactive)
15 min
  furin cleavage Z-score: 1.58
30 min
  furin cleavage Z-score: 1.1

## CACAWYELTPAGNASASA [HC923]
7.5 min
  furin cleavage Z-score: -0.0785 (inactive)
15 min
  furin cleavage Z-score: 0.676 (inactive)
30 min
  furin cleavage Z-score: -1.48 (inactive)

## CARFRRGLDNAGNASASA [FS-1704]
7.5 min
  furin cleavage Z-score: 10.1 (active)
15 min
  furin cleavage Z-score: 8.75 (active)
30 min
  furin cleavage Z-score: 7.17 (active)

## CARELRNVGVAGNASASA [FS-1695]
7.5 min
  furin cleavage Z-score: -1.56 (inactive)
15 min
  furin cleavage Z-score: 0.756 (inactive)
30 min
  furin cleavage Z-score: -0.781 (inactive)

## CARTTRSVVHAGNASASA [FS-2837]
7.5 min
  furin cleavage Z-score: -0.34 (inactive)
15 min
  furin cleavage Z-score: 0.171 (inactive)
30 min
  furin cleavage Z-score: 0.71 (inactive)

## CAEVVTSTKVAGNASASA [HC2234]
7.5 min
  furin cleavage Z-score: 0.581 (inactive)
15 min
  furin cleavage Z-score: 0.63 (inactive)
30 min
  furin cleavage Z-score: -0.359 (inactive)

## CARMTRSVDNAGNASASA [FS-2396]
7.5 min
  furin cleavage Z-score: 10.7 (active)
15 min
  furin cleavage Z-score: 10.3 (active)
30 min
  furin cleavage Z-score: 7.86 (active)

## CARFRRGARSAGNASASA [FS-1703]
7.5 min
  furin cleavage Z-score: 10.1 (active)
15 min
  furin cleavage Z-score: 10.3 (active)
30 min
  furin cleavage Z-score: 8.23 (active)

## CARMVRSVKVAGNASASA [FS-1754]
7.5 min
  furin cleavage Z-score: 3.01
15 min
  furin cleavage Z-score: 4.69 (active)
30 min
  furin cleavage Z-score: 6.85 (active)

## CAMHECSQHLAGNASASA [HC1695]
7.5 min
  furin cleavage Z-score: 0.819 (inactive)
15 min
  furin cleavage Z-score: 2.72
30 min
  furin cleavage Z-score: 1.59

## CAFQVAHLHAAGNASASA [HC772]
7.5 min
  furin cleavage Z-score: -0.105 (inactive)
15 min
  furin cleavage Z-score: -0.994 (inactive)
30 min
  furin cleavage Z-score: -1.62 (inactive)

## CAEVVTSMWVAGNASASA [HC2206]
7.5 min
  furin cleavage Z-score: 0.942 (inactive)
15 min
  furin cleavage Z-score: -0.688 (inactive)
30 min
  furin cleavage Z-score: -0.185 (inactive)

## CACTANHDSPAGNASASA [HC1268]
7.5 min
  furin cleavage Z-score: -0.651 (inactive)
15 min
  furin cleavage Z-score: -0.843 (inactive)
30 min
  furin cleavage Z-score: -2.03 (inactive)

## CADLLEDNVTAGNASASA [HC1433]
7.5 min
  furin cleavage Z-score: 0.275 (inactive)
15 min
  furin cleavage Z-score: -2.11 (inactive)
30 min
  furin cleavage Z-score: -1.66 (inactive)

## CAGNLPGCSFAGNASASA [HC244]
7.5 min
  furin cleavage Z-score: -0.0639 (inactive)
15 min
  furin cleavage Z-score: 0.93 (inactive)
30 min
  furin cleavage Z-score: -0.123 (inactive)

## CARPKRSHHCAGNASASA [FS-2399]
7.5 min
  furin cleavage Z-score: 4.25 (active)
15 min
  furin cleavage Z-score: 6.93 (active)
30 min
  furin cleavage Z-score: 6.58 (active)

## CARPKRKGKCAGNASASA [FS-1761]
7.5 min
  furin cleavage Z-score: 0.0893 (inactive)
15 min
  furin cleavage Z-score: 0.774 (inactive)
30 min
  furin cleavage Z-score: 1.28

## CALHKREKRQAGNASASA [FS-1023]
7.5 min
  furin cleavage Z-score: 13.9 (active)
15 min
  furin cleavage Z-score: 12.1 (active)
30 min
  furin cleavage Z-score: 10.2 (active)

## CAMEECSQHCAGNASASA [HC1780]
7.5 min
  furin cleavage Z-score: 1.81
15 min
  furin cleavage Z-score: -0.183 (inactive)
30 min
  furin cleavage Z-score: 1.82

## CAYSALHKRQAGNASASA [FS-1505]
7.5 min
  furin cleavage Z-score: 1.15
15 min
  furin cleavage Z-score: -1.98 (inactive)
30 min
  furin cleavage Z-score: 1.13

## CALPFRSKRQAGNASASA [FS-684]
7.5 min
  furin cleavage Z-score: 9.98 (active)
15 min
  furin cleavage Z-score: 10.9 (active)
30 min
  furin cleavage Z-score: 7.98 (active)

## CARPKRSKRQAGNASASA [FS-1068]
7.5 min
  furin cleavage Z-score: 12.3 (active)
15 min
  furin cleavage Z-score: 11.8 (active)
30 min
  furin cleavage Z-score: 9.11 (active)

## CAQYFLTRVEAGNASASA [HC584]
7.5 min
  furin cleavage Z-score: -0.544 (inactive)
15 min
  furin cleavage Z-score: -0.576 (inactive)
30 min
  furin cleavage Z-score: 0.581 (inactive)

## CADHLEFWEGAGNASASA [HC937]
7.5 min
  furin cleavage Z-score: 0.211 (inactive)
15 min
  furin cleavage Z-score: -1.35 (inactive)
30 min
  furin cleavage Z-score: 0.811 (inactive)

## CATVPCHRPSAGNASASA [HC2318]
7.5 min
  furin cleavage Z-score: -1.23 (inactive)
15 min
  furin cleavage Z-score: 0.611 (inactive)
30 min
  furin cleavage Z-score: 0.585 (inactive)

## CASFGSSSTSAGNASASA [HC1336]
7.5 min
  furin cleavage Z-score: -0.845 (inactive)
15 min
  furin cleavage Z-score: -1.34 (inactive)
30 min
  furin cleavage Z-score: 0.561 (inactive)

## CAPCGIVPAKAGNASASA [HC407]
7.5 min
  furin cleavage Z-score: 0.926 (inactive)
15 min
  furin cleavage Z-score: 0.441 (inactive)
30 min
  furin cleavage Z-score: 0.898 (inactive)

## CAITPCSGSWAGNASASA [HC1824]
7.5 min
  furin cleavage Z-score: -0.759 (inactive)
15 min
  furin cleavage Z-score: -0.739 (inactive)
30 min
  furin cleavage Z-score: -0.66 (inactive)

## CARPKRRKPRAGNASASA [FS-3017]
7.5 min
  furin cleavage Z-score: 6.7 (active)
15 min
  furin cleavage Z-score: 9.47 (active)
30 min
  furin cleavage Z-score: 8.98 (active)

## CAEVITSTWVAGNASASA [HC2184]
7.5 min
  furin cleavage Z-score: -0.201 (inactive)
15 min
  furin cleavage Z-score: -0.151 (inactive)
30 min
  furin cleavage Z-score: 0.767 (inactive)

## CAMEECKQHLAGNASASA [HC31]
7.5 min
  furin cleavage Z-score: 0.641 (inactive)
15 min
  furin cleavage Z-score: 0.811 (inactive)
30 min
  furin cleavage Z-score: 0.523 (inactive)

## CARSACQRQKAGNASASA [HC1392]
7.5 min
  furin cleavage Z-score: 0.38 (inactive)
15 min
  furin cleavage Z-score: -0.49 (inactive)
30 min
  furin cleavage Z-score: 1.17

## CADVPCHRPSAGNASASA [HC2311]
7.5 min
  furin cleavage Z-score: 0.698 (inactive)
15 min
  furin cleavage Z-score: 1.24
30 min
  furin cleavage Z-score: 0.271 (inactive)

## CADVPRRKRKAGNASASA [FS-1316]
7.5 min
  furin cleavage Z-score: 7.09 (active)
15 min
  furin cleavage Z-score: 7.66 (active)
30 min
  furin cleavage Z-score: 8.13 (active)

## CARSARRKRKAGNASASA [FS-1610]
7.5 min
  furin cleavage Z-score: 9.41 (active)
15 min
  furin cleavage Z-score: 11.4 (active)
30 min
  furin cleavage Z-score: 7.56 (active)

## CACVWRRKRKAGNASASA [FS-324]
7.5 min
  furin cleavage Z-score: 4.9 (active)
15 min
  furin cleavage Z-score: 7.08 (active)
30 min
  furin cleavage Z-score: 5.25 (active)

## CADIHRNKRKAGNASASA [FS-408]
7.5 min
  furin cleavage Z-score: 0.37 (inactive)
15 min
  furin cleavage Z-score: 0.486 (inactive)
30 min
  furin cleavage Z-score: 2.04
